Consider 15 molecules from PubChem BioAssay (EPA / NIEHS).

Structures are written as SMILES. Where “and” joins values, the source holds several entries; their conditions need not be identical. Identical values can stand only once. Some compounds were tested as several samples or in several runs, with calls that do not always agree. Calls of active or inactive are those of the source. The calls were made as follows: active = hit-call score of the fitted dose curve at least 0.9, where 1 is the maximum; inactive = score below 0.9.

One may read the AC50 as the midpoint of the concentration-response curve, whichever way the signal moves.

Read-out in experiment [1]: Human Leukocyte Antigen - DR isotype (HLADR), HLA-DRA (gene 3122)
Kind of experiment: BSK_BE3C_HLADR: BioMAP Diversity Plus: BE3C Assay for Human Leukocyte Antigen - DR isotype (HLADR) Biomarker Activity (AID 2283032). To be noted: primary human bronchial epithelial cells; actives raise or lower the signal. Put shortly:
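Chemicals are dosed onto BE3C bronchial epithelial cultures of human origin and left 24 h. HLA-DR is then measured by ELISA, and the endpoint is fitted in both directions using DMSO as the activity baseline.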

Read-out in experiment [2]: Vascular cell adhesion molecule 1 (VCAM1), VCAM1 (gene 7412)
Kind of experiment: BSK_4H_VCAM1: BioMAP Diversity Plus: 4H Assay for Vascular cell adhesion molecule 1 (VCAM1) Biomarker Activity (AID 2283033).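 As to outcome: cell-surface VCAM-1 protein measured by ELISA.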 The settings on record: primary human endothelial cells (HUVEC); actives raise or lower the signal. Put shortly:
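Chemicals are added to primary human umbilical vein endothelial cells. After 24 h, VCAM-1 levels are measured by ELISA. Values come from bidirectional fitting referenced to DMSO.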

Read-out in experiment [3]: Interferon-gamma inducible Protein 10 (IP10), CXCL10 (gene 3627)
Kind of experiment: BSK_BE3C_IP10: BioMAP Diversity Plus: BE3C Assay for Interferon-gamma inducible Protein 10 (IP10) Biomarker Activity (AID 2283034). The settings on record: primary human bronchial epithelial cells; actives raise or lower the signal. Put shortly:
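IP-10 quantified by ELISA serves as the endpoint. Cells: primary human bronchial epithelium, read 24 h after compound addition. Activity is derived by bidirectional fitting with DMSO as negative control.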

Read-out in experiment [4]: Monokine induced gamma interferon (MIG), CXCL9 (gene 4283)
Kind of experiment: BSK_BE3C_MIG: BioMAP Diversity Plus: BE3C Assay for Monokine induced gamma interferon (MIG) Biomarker Activity (AID 2283035).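 As to outcome: MIG protein measured by ELISA in BE3C cultures after 24 h of dosing.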 To be noted: primary human bronchial epithelial cells; actives raise or lower the signal. Put shortly: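 Dose cells (human primary bronchial epithelial), incubate 24 h, quantify MIG by ELISA, then fit concentration–response in both directions relative to DMSO control.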

Read-out in experiment [5]: Transforming growth factor beta 1 (TGFb1), TGFB1 (gene 7040)
Kind of experiment: BSK_BE3C_TGFb1: BioMAP Diversity Plus: BE3C Assay for Transforming growth factor beta 1 (TGFb1) Biomarker Activity (AID 2283036;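 as to outcome: TGF-b1 protein level measured by ELISA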). The settings on record: primary human bronchial epithelial cells; actives raise or lower the signal. The method in brief: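 Bronchial epithelial primary cells are treated with test chemical, then TGF-b1 is quantified by ELISA after 24 hours. Values derive from bidirectional fitting against DMSO, with cytotoxicity checked by SRB staining in parallel cultures.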

Read-out in experiment [6]: Plasminogen activator inhibitor-1 (PAI1), SERPINE1 (gene 5054)
Kind of experiment: BSK_BE3C_PAI1: BioMAP Diversity Plus: BE3C Assay for Plasminogen activator inhibitor-1 (PAI1) Biomarker Activity (AID 2283037). To be noted: primary human bronchial epithelial cells; actives raise or lower the signal. Put shortly:
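Values derive from bidirectional fitting against DMSO baseline of PAI-1 levels, measured by ELISA in human bronchial epithelial cells 24 h after compound addition.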

Read-out in experiment [7]: urokinase plasminogen activator (uPA), PLAU (gene 5328)
Kind of experiment: BSK_BE3C_uPA: BioMAP Diversity Plus: BE3C Assay for urokinase plasminogen activator (uPA) Biomarker Activity (AID 2283038).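 As to outcome: uPA protein level quantified by ELISA in cell cultures; uPA read one day after compound addition.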 To be noted: primary human bronchial epithelial cells; actives raise or lower the signal. The method in brief:
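Using confluent primary human lung bronchial epithelial cultures, we dosed chemicals, waited 24 h, then ran a uPA ELISA, fitting bidirectionally against DMSO.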

Read-out in experiment [8]: Urokinase-type plasminogen activator receptor (uPAR), PLAUR (gene 5329)
Kind of experiment: BSK_BE3C_uPAR: BioMAP Diversity Plus: BE3C Assay for Urokinase-type plasminogen activator receptor (uPAR) Biomarker Activity (AID 2283039).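 As to outcome: uPAR protein level measured by ELISA on the cells; cells exposed to compound for one day before measurement.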 The settings on record: primary human bronchial epithelial cells; actives raise or lower the signal. Put shortly: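 Steps: dose human primary bronchial epithelial cells, incubate 24 h, measure uPAR by ELISA, then fit gain- or loss-of-signal response bidirectionally relative to DMSO.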

Read-out in experiment [9]: Interleukin-6 (IL6), IL6 (gene 3569)
Kind of experiment: BSK_CASM3C_IL6: BioMAP Diversity Plus: CASM3C Assay for Interleukin-6 (IL6) Biomarker Activity for (AID 2283040). The settings on record: primary human coronary artery smooth muscle cells; actives raise or lower the signal.

Read-out in experiment [10]: Vascular endothelial growth factor receptor 2 (Homo sapiens) (UniProt P35968)
Kind of experiment: BSK_4H_VEGFRII: BioMAP Diversity Plus: 4H Assay for Vascular endothelial growth factor receptor 2 (VEGFR2) Biomarker Activity (AID 2283031). The settings on record: primary human endothelial cells (HUVEC); actives raise or lower the signal. Put shortly:
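In this multiplexed HUVEC system, biomarker ELISA was performed after 24 h chemical exposure. Parallel SRB staining (TCA fixation, 560 nm) tracked cytotoxicity; DMSO served as baseline.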

As for `Cc1ccc(S(=O)(=O)C(I)I)cc1`, the half-maximal activity concentration (AC50) in experiment [1] is 7 µM (active); in experiment [2], 2.19 µM (active); in [3], 6.58 µM (active); in experiment [4] it was 11 µM (active); in experiment [5], 7.3 µM (active); in experiment [6], 5.39 µM (active). Further, the AC50 in [7] was 6.62 µM (active); in experiment [8] it was 6.81 µM (active); in [9] it was 2.67 µM (active).
For the molecule `CN(C(=O)C(F)(F)C(F)(F)C(F)(F)F)[Si](C)(C)C`, the result in experiment [10], in experiment [1], in [2], in [3], in experiment [4] and in experiment [6] was inactive. Also, the result in experiment [7], in experiment [8] and in [9] was inactive.
For the molecule `Brc1nc2ccccc2s1`, the outcome in [10], in experiment [1], in [2], in [3], in experiment [4] and in experiment [5] was inactive. Also, the result in experiment [7], in experiment [8] and in [9] was inactive.
On to `Cc1cc(O)c(C(C)(C)C)cc1C(C)(C)C`, for which the result in experiment [10] was inactive. Further, the AC50 in experiment [1] was 5.31 µM (active); in [2] it was 4.86 µM (active); in [3], 6.09 µM (active); in experiment [4], 11 µM (active); in experiment [5], 5.2 µM (active); in experiment [7] it was 5.51 µM (active). Further, the AC50 in experiment [8] was 5.33 µM (active); in experiment [9], 5.61 µM (active).
As for `O=C(c1ccccc1)c1ccc(O)cc1O`, the outcome in experiment [10], in experiment [1], in experiment [2], in experiment [3], in experiment [4] and in [5] was inactive. The result in [7], in experiment [8] and in [9] was inactive.
On to `NC(=O)C(F)(F)C(F)(F)C(F)(F)C(F)(F)C(N)=O`, for which the outcome in [10], in [1], in experiment [2], in [3], in [4] and in experiment [7] was inactive. Further, the outcome in [8] and in experiment [9] was inactive.
In the case of `CCN(CCO)S(=O)(=O)C(F)(F)C(F)(F)C(F)(F)C(F)(F)C(F)(F)C(F)(F)C(F)(F)C(F)(F)F`, the AC50 in [1] is 43.7 µM (active) and 27.7 µM (active); in [2], 50.6 µM (active); in experiment [3], 35 µM (active) and 14.4 µM (active); in experiment [4], 50.6 µM (active) and 43.2 µM (active); in [7], 47.8 µM (active); in experiment [8], 46.4 µM (active) and 36.9 µM (active). Further, the outcome in experiment [2], in experiment [7] and in experiment [9] was inactive.
For `CC1=CC2C3C=CC(C3)C2C1C` (centres undefined), the outcome in experiment [10], in experiment [1], in [2], in experiment [3], in experiment [4] and in [5] was inactive. The result in experiment [6], in experiment [7], in [8] and in experiment [9] was inactive.
As for `NC(O)(C(F)(F)F)C(F)(F)F`, the outcome in [10], in experiment [1], in experiment [2], in experiment [3], in [4] and in [6] was inactive. Further, the result in [7], in [8] and in experiment [9] was inactive.
For `C=CC(=O)OCCC(F)(F)C(F)(F)C(F)(F)C(F)(F)F`, the result in experiment [1], in experiment [2], in [3], in experiment [4], in experiment [6] and in experiment [7] was inactive. The result in experiment [8] and in experiment [9] was inactive. The AC50 in [2] was 21.1 µM (active).
Consider `OCC(F)(F)C(F)(F)C(F)(F)CO`, for which the result in experiment [10], in experiment [1], in [2], in experiment [3], in experiment [4] and in experiment [7] was inactive. Besides, the outcome in [8] and in experiment [9] was inactive.
Regarding `CCN(CC)c1ccc2c(c1)Oc1cc(N(CC)CC)ccc1C21OC(=O)c2ccccc21`, the result in experiment [10], in [1], in experiment [2], in experiment [4], in [5] and in experiment [7] was inactive. The outcome in [8] and in [9] was inactive. Further, the AC50 in [3] is 1.98 µM (active).
As for `OC(O)C(F)(F)C(F)(F)F`, the result in experiment [10], in experiment [1], in experiment [2], in experiment [3], in experiment [4] and in [7] was inactive. The result in [8] and in experiment [9] was inactive.
As for `O=C=Nc1cccc2c(N=C=O)cccc12`, the outcome in experiment [10], in [1], in experiment [2], in [3], in experiment [4] and in experiment [5] was inactive. The outcome in experiment [7], in [8] and in experiment [9] was inactive.
Take `C[C@]12CC[C@H]3C(=CCc4cc(O)ccc43)[C@@H]1CCC2=O`: the result in experiment [10], in experiment [1], in [2], in experiment [4], in experiment [5] and in experiment [6] was inactive. Further, the outcome in experiment [7], in experiment [8] and in [9] was inactive. Moreover, in experiment [3], the AC50 is 6.48 µM (active).
